PubChem BioAssay (NCI)
This is part of a sample that, as a whole, favours compounds with a hit. Of some 83,000 tested, about 20% had one in any assay.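 The test compound was applied at a single concentration to cells in 96-well plates for 48 hours, and percent growth was recorded.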 Activity calls are given as the source filed them. Rule for the calls: active = growth percent below 10; inactive = the rest.

Assays:
Experiment in all cases: NCI-60 one-dose screen, 48 h (100 = growth as untreated, 0 = no growth, -100 = all killed)
EKVX NSCLC = settings: 10 µM unless noted
SN12C renal = settings: 10 µM unless noted
UO-31 renal = settings: 10 µM unless noted
TK-10 renal = settings: 10 µM unless noted
ACHN renal = settings: 10 µM unless noted
CAKI-1 renal = settings: 10 µM unless noted
A498 renal = settings: 10 µM
HL-60(TB) leukemia = settings: 10 µM unless noted
CCRF-CEM leukemia = settings: 10 µM unless noted
MOLT-4 leukemia = settings: 10 µM unless noted
SR leukemia = settings: 10 µM unless noted
RPMI-8226 leukemia = settings: 10 µM unless noted
OVCAR-8 ovarian = settings: 10 µM unless noted
OVCAR-5 ovarian = settings: 10 µM unless noted
OVCAR-4 ovarian = settings: 10 µM unless noted
SK-OV-3 ovarian = settings: 10 µM unless noted
IGROV1 ovarian = settings: 10 µM unless noted
OVCAR-3 ovarian = settings: 10 µM unless noted
HS 578T breast = settings: 10 µM unless noted

Measured: growth

CC1CCCC(C[N+](C)(C)C)C1=O (stereo not given)
inactive: EKVX NSCLC 110% | SN12C renal 92.5% | UO-31 renal 73.5% | TK-10 renal 106% | ACHN renal 97.5% | CAKI-1 renal 103% | A498 renal 101% | HL-60(TB) leukemia 104% | CCRF-CEM leukemia 95.2% | MOLT-4 leukemia 75.7% | SR leukemia 86.8% | RPMI-8226 leukemia 105% | OVCAR-8 ovarian 108% | OVCAR-5 ovarian 104% | OVCAR-4 ovarian 93.1% | SK-OV-3 ovarian 110% | IGROV1 ovarian 92.3% | OVCAR-3 ovarian 121% | HS 578T breast 111%

COc1cc(/C=C/[N+](=O)[O-])cc(OC)c1
inactive: EKVX NSCLC 59.4% | SN12C renal 44.7% | CAKI-1 renal 44.2% | OVCAR-8 ovarian 13.8% | OVCAR-5 ovarian 13.8% | OVCAR-4 ovarian 47.6% | SK-OV-3 ovarian 71.7% | HS 578T breast 40.9%
active: UO-31 renal -82.3% | TK-10 renal -13.9% | ACHN renal -48.9% | A498 renal -4.1% | HL-60(TB) leukemia -20.3% | CCRF-CEM leukemia -7.03% | MOLT-4 leukemia 7.52% | SR leukemia -12.3% | RPMI-8226 leukemia -24.1% | IGROV1 ovarian 9.88% | OVCAR-3 ovarian -30.3%

CC(C)=CCC[C@H](C(=O)O)[C@@H]1CC[C@]2(C)C3=C(CC[C@@]12C)[C@@]1(C)CC[C@H](O)C(C)(C)[C@@H]1CC3
inactive: EKVX NSCLC 95% | SN12C renal 102% | UO-31 renal 89.8% | TK-10 renal 93.8% | ACHN renal 101% | CAKI-1 renal 75% | A498 renal 104% | HL-60(TB) leukemia 85.1% | CCRF-CEM leukemia 109% | MOLT-4 leukemia 88.6% | SR leukemia 91.8% | RPMI-8226 leukemia 88.8% | OVCAR-8 ovarian 96.4% | OVCAR-5 ovarian 96.8% | OVCAR-4 ovarian 103% | SK-OV-3 ovarian 96.7% | IGROV1 ovarian 103% | OVCAR-3 ovarian 107% | HS 578T breast 99.9%

COc1ccc(/C=C\c2cc(OC)c(OC)c(OC)c2)cc1NC(=O)/C=C/c1ccc(OC)c(OC)c1
active: A498 renal -1.67% | HL-60(TB) leukemia -24.9% | SK-OV-3 ovarian -19.5% | OVCAR-3 ovarian 1.59%
inactive: EKVX NSCLC 55.1% | SN12C renal 43.5% | UO-31 renal 41.6% | TK-10 renal 91% | ACHN renal 42% | CAKI-1 renal 42.3% | CCRF-CEM leukemia 12.1% | MOLT-4 leukemia 17.3% | OVCAR-8 ovarian 44.4% | OVCAR-5 ovarian 55.4% | OVCAR-4 ovarian 58.7% | IGROV1 ovarian 55.1% | HS 578T breast 31.3%

C[C@@H]1C[C@@]2(C)[C@@H](CC[C@@H]3[C@@H]2CC[C@]2(C)C(=O)CC[C@@H]32)CC1=O
active: CAKI-1 renal -30.7%
inactive: EKVX NSCLC 86.5% | SN12C renal 103% | UO-31 renal 96.3% | TK-10 renal 94% | ACHN renal 103% | A498 renal 71.9% | HL-60(TB) leukemia 74.6% | CCRF-CEM leukemia 83.7% | MOLT-4 leukemia 66.2% | SR leukemia 108% | RPMI-8226 leukemia 137% | OVCAR-8 ovarian 62.6% | OVCAR-5 ovarian 93.6% | OVCAR-4 ovarian 103% | SK-OV-3 ovarian 120% | IGROV1 ovarian 76.7% | OVCAR-3 ovarian 112% | HS 578T breast 81.2%

CCN(CC)c1ccc2c(c1)OC(N)=C(C#N)C2c1cc(OC)c2c(c1)OCO2 (stereo not given)
inactive: EKVX NSCLC 41.7% | SN12C renal 15.1% | UO-31 renal 34.7% | TK-10 renal 59.3% | ACHN renal 21.4% | CAKI-1 renal 32.7% | HL-60(TB) leukemia 13% | MOLT-4 leukemia 23.7% | RPMI-8226 leukemia 26.6% | OVCAR-8 ovarian 17.6% | OVCAR-5 ovarian 51.6% | OVCAR-4 ovarian 43.5% | IGROV1 ovarian 24%
active: A498 renal -4% | OVCAR-3 ovarian -30.7% | HS 578T breast 9.12%

COc1ccc(C(=O)c2sc3nc4c(cc3c2N)N2CCC4CC2)cc1OC
inactive: SN12C renal 93.4% | UO-31 renal 52.8% | TK-10 renal 91.7% | ACHN renal 81.8% | CAKI-1 renal 79.7% | A498 renal 116% | HL-60(TB) leukemia 94.5% | CCRF-CEM leukemia 74.7% | MOLT-4 leukemia 77.3% | SR leukemia 83.4% | RPMI-8226 leukemia 51.4% | OVCAR-8 ovarian 85.7% | OVCAR-5 ovarian 107% | OVCAR-4 ovarian 85.7% | SK-OV-3 ovarian 96.2% | IGROV1 ovarian 104% | OVCAR-3 ovarian 100% | HS 578T breast 100%

COC(=O)[C@@]1(O)C[C@H]2O[C@]1(C)n1c3ccccc3c3c4c(c5c6ccccc6n2c5c31)C(=O)NC4
active: EKVX NSCLC -30.9% | SN12C renal -47.2% | UO-31 renal -57.9% | ACHN renal -27.3% | CAKI-1 renal -97.5% | A498 renal -96.6% | HL-60(TB) leukemia -44.5% | CCRF-CEM leukemia 0.604% | MOLT-4 leukemia -31% | SR leukemia -18.3% | RPMI-8226 leukemia -39.6% | OVCAR-8 ovarian -43.6% | OVCAR-5 ovarian -11.6% | OVCAR-4 ovarian -51% | SK-OV-3 ovarian -33.8% | IGROV1 ovarian -30.4% | OVCAR-3 ovarian -19.2%

Oc1ccc2c3c1OC1[C@@H](O)CC[C@@]4(O)[C@@H](C2)N(CC2CCC2)CC[C@]314 (stereo not given in full)
inactive: EKVX NSCLC 99.7% | SN12C renal 103% | UO-31 renal 83.2% | TK-10 renal 106% | CAKI-1 renal 94% | A498 renal 94.7% | HL-60(TB) leukemia 102% | CCRF-CEM leukemia 97.5% | MOLT-4 leukemia 97.7% | SR leukemia 99.5% | RPMI-8226 leukemia 103% | OVCAR-8 ovarian 104% | OVCAR-4 ovarian 98.2% | SK-OV-3 ovarian 109% | IGROV1 ovarian 103% | OVCAR-3 ovarian 116% | HS 578T breast 105%

OCCCCCNC1CCCCC1
inactive: SN12C renal 105% | UO-31 renal 87.5% | TK-10 renal 86.5% | ACHN renal 94.1% | CAKI-1 renal 101% | A498 renal 105% | HL-60(TB) leukemia 91.7% | MOLT-4 leukemia 83.9% | SR leukemia 89.7% | RPMI-8226 leukemia 102% | OVCAR-8 ovarian 103% | OVCAR-5 ovarian 86.3% | OVCAR-4 ovarian 103% | SK-OV-3 ovarian 102% | IGROV1 ovarian 103%

CC(C)(C)N1CC1C#N (stereo not given)
inactive: SN12C renal 103% | UO-31 renal 92.1% | TK-10 renal 98% | ACHN renal 101% | CAKI-1 renal 92.6% | A498 renal 105% | HL-60(TB) leukemia 98.3% | CCRF-CEM leukemia 101% | MOLT-4 leukemia 98.4% | SR leukemia 97.6% | RPMI-8226 leukemia 99.2% | OVCAR-8 ovarian 103% | OVCAR-5 ovarian 99.5% | OVCAR-4 ovarian 119% | SK-OV-3 ovarian 101% | IGROV1 ovarian 103% | HS 578T breast 104%

O=C1CCC2(O)[C@@H]3Cc4ccc(O)c5c4[C@]2(CCN3Cc2ccoc2)C1O5 (stereo not given in full)
inactive: SN12C renal 97.9% | UO-31 renal 78.8% | TK-10 renal 102% | ACHN renal 98% | CAKI-1 renal 99.3% | A498 renal 108% | HL-60(TB) leukemia 95% | CCRF-CEM leukemia 98.5% | MOLT-4 leukemia 101% | SR leukemia 95.4% | RPMI-8226 leukemia 101% | OVCAR-8 ovarian 102% | OVCAR-5 ovarian 98.7% | OVCAR-4 ovarian 105% | SK-OV-3 ovarian 105% | IGROV1 ovarian 112% | OVCAR-3 ovarian 107% | HS 578T breast 105%

COC(=O)C1CCC(NC(=O)c2csc([C@@H](C[C@H](C(C)C)N(C)C(=O)[C@@H](NC(=O)[C@H]3CCCCN3C)C(C)C)OC(C)=O)n2)CC1 (stereo not given in full)
active: A498 renal -6.6% | HL-60(TB) leukemia -21.8% | OVCAR-3 ovarian -37.6%
inactive: EKVX NSCLC 40.8% | SN12C renal 28.7% | UO-31 renal 60.8% | TK-10 renal 63.1% | ACHN renal 23.8% | CCRF-CEM leukemia 13% | MOLT-4 leukemia 18.1% | SR leukemia 20.1% | RPMI-8226 leukemia 25.7% | OVCAR-8 ovarian 19.3% | OVCAR-5 ovarian 53% | OVCAR-4 ovarian 45.3% | SK-OV-3 ovarian 20.8% | IGROV1 ovarian 28.3% | HS 578T breast 42.6%

CC[C@H](NC(=O)[C@H]1CCCCN1C)C(=O)N(C)[C@H](C[C@@H](OC(C)=O)c1nc(C(=O)N[C@@H](Cc2ccccc2)C[C@H](C)C(=O)O)cs1)C(C)C
inactive: EKVX NSCLC 40.6% | SN12C renal 17.1% | UO-31 renal 41.7% | TK-10 renal 69% | ACHN renal 34.4% | MOLT-4 leukemia 10.2% | RPMI-8226 leukemia 15.5% | OVCAR-5 ovarian 37.5% | OVCAR-4 ovarian 43.5% | SK-OV-3 ovarian 25.8% | IGROV1 ovarian 25.3% | HS 578T breast 11.4%
active: HL-60(TB) leukemia -21.5% | CCRF-CEM leukemia 1.98% | SR leukemia 6.46% | OVCAR-8 ovarian 9.15% | OVCAR-3 ovarian -6.57%

CC(=O)C(c1c(O)c2ccccc2oc1=O)c1cc(=O)oc2c1ccc1ccccc12 (stereo not given)
inactive: EKVX NSCLC 92.1% | SN12C renal 87.1% | UO-31 renal 80.3% | TK-10 renal 116% | ACHN renal 101% | A498 renal 79.8% | HL-60(TB) leukemia 96.9% | CCRF-CEM leukemia 94.5% | MOLT-4 leukemia 90.2% | SR leukemia 92.5% | RPMI-8226 leukemia 94% | OVCAR-8 ovarian 99.4% | OVCAR-5 ovarian 99.4% | OVCAR-4 ovarian 101% | SK-OV-3 ovarian 94.6% | IGROV1 ovarian 106% | OVCAR-3 ovarian 110% | HS 578T breast 91.5%

C[C@@H]1O[C@@H](O[C@H]2C[C@@H](O)[C@]3(CO)C4C(CC[C@]3(O)C2)[C@@]2(O)CC[C@H](C3=CC(=O)OC3)[C@@]2(C)C[C@H]4O)[C@H](O)[C@H](O)[C@H]1O (stereo not given in full)
active: EKVX NSCLC -74.3% | SN12C renal -22.5% | UO-31 renal -87.3% | CAKI-1 renal -73.4% | A498 renal -6.39% | HL-60(TB) leukemia -53.2% | CCRF-CEM leukemia -12% | MOLT-4 leukemia -29.4% | SR leukemia -31.2% | OVCAR-8 ovarian -81% | OVCAR-4 ovarian -24.3% | SK-OV-3 ovarian -88.2% | IGROV1 ovarian -5.14% | OVCAR-3 ovarian -96.2%
inactive: RPMI-8226 leukemia 17.8%

Nc1nc([Se])c2ncn(C3OC(CO)C(O)C3O)c2n1 (stereo not given)
active: MOLT-4 leukemia 7.08%
inactive: EKVX NSCLC 62.9% | SN12C renal 94.7% | UO-31 renal 84.9% | TK-10 renal 59.6% | ACHN renal 84.3% | A498 renal 95.3% | HL-60(TB) leukemia 41.7% | CCRF-CEM leukemia 16.3% | RPMI-8226 leukemia 23.9% | OVCAR-8 ovarian 55.8% | OVCAR-5 ovarian 60.8% | OVCAR-4 ovarian 79.5% | SK-OV-3 ovarian 77.7% | OVCAR-3 ovarian 104% | HS 578T breast 75.4%
